Measurements: the supplement of paper PMC6992640
± gives the standard deviation of the averaged measurements.

Assays:
Assay in all cases: cell viability (% of vehicle); higher = less cytotoxic
Conditions in all cases: 10 µM; 72 h
HCI01 = system: HCI01 (cells of a triple-negative basal-like breast cancer xenograft)
HCI03 = system: HCI03 (cells of an ER-positive luminal breast cancer xenograft)
HCI09 = system: HCI09 (cells of a triple-negative luminal androgen receptor type breast cancer xenograft)
HCI11 = system: HCI11 (cells of an ER-positive luminal breast cancer xenograft)
HCI13 = system: HCI13 (cells of an ER-positive luminal breast cancer xenograft)
HCI16 = system: HCI16 (cells of a triple-negative basal-like breast cancer xenograft)
UCD52 = system: UCD52 (cells of a triple-negative basal-like breast cancer xenograft)
WHIM2 = system: WHIM2 (cells of a triple-negative basal-like breast cancer xenograft)
WHIM30 = system: WHIM30 (cells of a triple-negative basal-like breast cancer xenograft)
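Also: PDX cells carrying CMV promoter-driven luciferase, viability read as total photon flux per second by IVIS imaging following D-luciferin, vehicle control 0.1% DMSO.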

Row | SMILES | cell viability (HCI01) | cell viability (HCI03) | cell viability (HCI09) | cell viability (HCI11) | cell viability (HCI13) | cell viability (HCI16) | cell viability (UCD52) | cell viability (WHIM2) | cell viability (WHIM30)
1 | CCCCCCCCCC(=O)NC(Cc1c[nH]c2ccccc12)C(=O)NC(CC(N)=O)C(=O)NC(CC(=O)O)C(=O)NC1C(=O)NCC(=O)NC(CCCN)C(=O)NC(CC(=O)O)C(=O)NC(C)C(=O)NC(CC(=O)O)C(=O)NCC(=O)NC(CO)C(=O)NC(C(C)CC(=O)O)C(=O)NC(CC(=O)c2ccccc2N)C(=O)OC1C (configuration not stated) [Daptomycin] | 142 ± 4.9 | 141 | 128 ± 9.9 | 113 | 163 ± 89 | 111 | 118 ± 18 | 103 ± 28 | 162 ± 40
2 | O=C1OC(C(O)CO)C(O)=C1O (configuration not stated) [Vitamin C] | 76.9 ± 31 | 111 | 93.6 ± 11 | 84.3 | 90 ± 12 | 108 | 75 ± 3.8 | 113 ± 34 | 135 ± 5.2
3 | CN(C)CCCN1c2ccccc2Sc2ccc(Cl)cc21.Cl [Chlorpromazine HCl] | 137 ± 40 | 98.9 | 68.1 ± 7.8 | 76.5 | 84.7 ± 3.1 | 122 | 51.4 ± 5.5 | 47.8 ± 7.8 | 104 ± 2.1
4 | CCOc1ccc(NC(C)=O)cc1 [Phenacetin] | 139 ± 6 | 136 | 96.9 ± 17 | 96.7 | 102 ± 3.9 | 122 | 82 ± 12 | 98.7 ± 10 | 94.4 ± 11
5 | N#CC(c1ccc(Cl)cc1)c1c(Cl)cc(-n2ncc(=O)[nH]c2=O)cc1Cl (configuration not stated) [Diclazuril] | 98.7 ± 32 | 119 | 64 ± 57 | 95.3 | 59.1 ± 10 | 123 | 96.3 ± 31 | 115 ± 19 | 161 ± 11
6 | CCCC(CCC)C(=O)[O-].[Na+] [Valproic acid sodium salt (Sodium valproate)] | 190 ± 54 | 154 | 92 ± 18 | 140 | 111 ± 14 | 159 | 158 ± 42 | 105 ± 18 | 192 ± 10
7 | Cl.Cl.O=C(O)COCCN1CCN(C(c2ccccc2)c2ccc(Cl)cc2)CC1 (configuration not stated) [Cetirizine DiHCl] | 111 ± 5.7 | 118 | 98.4 ± 0.98 | 103 | 147 ± 6.2 | 116 | 78.6 ± 6.7 | 90.1 ± 1.9 | 109 ± 7.9
8 | CC(=O)[C@@]1(O)CC[C@H]2[C@@H]3CCC4=CC(=O)CCC4=C3[C@@H](c3ccc(N(C)C)cc3)C[C@@]21C [Ulipristal] | 70.8 ± 48 | 147 | 36.6 ± 13 | 82.9 | 113 ± 3.3 | 118 | 93.5 ± 11 | 87.8 ± 10 | 142 ± 1.3
9 | COC(=O)N=NC=C1C=[N+]([O-])c2ccccc2N1O [Carbadox] | 106 ± 3.1 | 116 | 97.8 ± 8.7 | 107 | 106 ± 28 | 98.8 | 72.3 ± 12 | 96.8 ± 9.7 | 114 ± 9.4
10 | CCOc1nc2cccc(C(=O)OCc3oc(=O)oc3C)c2n1Cc1ccc(-c2ccccc2-c2nc(=O)o[nH]2)cc1 [Azilsartan Medoxomil] | 100 ± 6.8 | 162 | 107 ± 2.2 | 94.2 | 106 ± 14 | 124 | 111 ± 8.7 | 106 ± 18 | 127 ± 2.7
11 | CN(C)c1cc(NC(=O)CNC(C)(C)C)c(O)c2c1CC1CC3C(N(C)C)C(=O)C(C(N)=O)=C(O)C3(O)C(=O)C1=C2O (configuration not stated) [Tigecycline] | 80 ± 10 | 121 | 95.8 ± 8.5 | 81.9 | 129 ± 23 | 120 | 96.7 ± 21 | 102 ± 22 | 129 ± 8.6
12 | CC(C)C(=O)Nc1ccc([N+](=O)[O-])c(C(F)(F)F)c1 [Flutamide] | 136 ± 7.3 | 139 | 71.8 ± 8 | 125 | 97.9 ± 8.4 | 78.4 | 78.9 ± 5.1 | 112 ± 33 | 116 ± 6.6
13 | CC12CCC3=C4CCC(=O)C=C4CCC3C1CCC2(O)CC#N (configuration not stated) [Dienogest] | 178 ± 40 | 124 | 94.3 ± 2.7 | 82.2 | 170 ± 3.3 | 164 | 92.3 ± 3.2 | 105 ± 6.8 | 139 ± 9
14 | Cc1ccc(Nc2nccc(N(C)c3ccc4c(C)n(C)nc4c3)n2)cc1S(N)(=O)=O.Cl [Pazopanib Hydrochloride] | 123 ± 20 | 101 | 77.01 ± 0.6 | 96.8 | 75.6 ± 13 | 134 | 94.9 ± 13 | 127 ± 32 | 76.7 ± 5.5
15 | CCC1OC(=O)C(C)C(OC2CC(C)(OC)C(O)C(C)O2)C(C)C(OC2OC(C)CC(N(C)C)C2O)C(C)(O)CC(C)CN(C)C(C)C(O)C1(C)O.O.O (configuration not stated) [Azithromycin Dihydrate] | 110 ± 9 | 114 | 101 ± 10 | 112 | 144 ± 5 | 104 | 85.4 ± 1.5 | 102 ± 2.7 | 89 ± 1.7
16 | Cc1cccc(N(C)C(=S)Oc2ccc3ccccc3c2)c1 [Tolnaftate] | 113 ± 28 | 140 | 72.7 ± 30 | 95.2 | 96.2 ± 8.2 | 108 | 71.2 ± 2.5 | 91.6 ± 8.1 | 131 ± 9.2
17 | CC1(C)SC2C(NC(=O)C(NC(=O)N3CCNC3=O)c3ccccc3)C(=O)N2C1C(=O)[O-].[Na+] (configuration not stated) [Azlocillin sodium salt] | 97.6 ± 24 | 131 | 104 ± 17 | 104 | 76.5 ± 9.1 | 130 | 97.766 ± 0.039 | 106 ± 29 | 125 ± 12
18 | CN(C)C(=N)N=C(N)N.Cl [Metformin HCl] | 100 ± 14 | 123 | 92.5 ± 13 | 86.2 | 102 ± 6.9 | 117 | 82.2 ± 4.7 | 91.7 ± 3.1 | 136 ± 14
19 | CCc1ccc(CCOc2ccc(CC3SC(=O)NC3=O)cc2)nc1.Cl (configuration not stated) [Pioglitazone HCl] | 119 ± 6.9 | 129 | 93.7 ± 19 | 125 | 126 ± 2 | 102 | 116 ± 11 | 116 ± 13 | 182 ± 40
20 | Cc1cccc(Nc2ccncc2S(=O)(=O)NC(=O)NC(C)C)c1 [Torsemide] | 84.3 ± 43 | 140 | 95.4 ± 16 | 93.5 | 120 ± 21 | 127 | 106 ± 1.8 | 106 ± 1.5 | 171 ± 13
21 | CCOC(=O)C1=C(C)NC(C)=C(C(=O)OC)C1c1cccc(Cl)c1Cl (configuration not stated) [Felodipine] | 116 ± 5 | 117 | 118 ± 6.6 | 114 | 112 ± 15 | 97.9 | 88.5 ± 2.3 | 102 ± 10 | 124 ± 2.7
22 | CN(CC=CC#CC(C)(C)C)Cc1cccc2ccccc12 [Terbinafine] | 105 ± 5.9 | 114 | 136 ± 70 | 108 | 111 ± 26 | 139 | 106 ± 3 | 73.1 ± 24 | 117 ± 3.4
23 | CCC1OC(=O)C(C)C(OC2CC(C)(OC)C(O)C(C)O2)C(C)C(OC2OC(C)CC(N(C)C)C2O)C(C)(OC)CC(C)C(=O)C(C)C(O)C1(C)O (configuration not stated) [Clarithromycin] | 112 ± 5.1 | 137 | 94.7 ± 19 | 116 | 125 ± 11 | 96.6 | 95.5 ± 8.8 | 104 ± 10 | 113 ± 22
